Reference: PubChem BioAssay AID1259343 (VanderVen Lab, College of Veterinary Medicine, Cornell …, 2017)
In all, about 6,200 compounds went through this assay and about 2,900 (47%) were called active. So high a share suggests a set chosen from earlier hits. Some of the results follow. Unmarked numbers belong to inactive results. Rule as the data show it: active = inhibition above about 50%; inactive = the rest.

test: Mycobacterium tuberculosis growth inhibition, primary screen (AID 1259343); conditions: inhibition: at 10 µM, active compounds read high; outcome: 10 uM

SMILES	inhibition
c1ccc(OCCSc2nnc3sc4ccccc4n23)cc1	40.3%
Cc1cccc(CN(C)C)c1OC(=O)N(C)C	3.93%
c1ccc(COC2CCN(CCOc3ccccc3)CC2)cc1	50.1% (active)
O=C(c1cc(F)ccc1F)C1CCCN(Cc2cccc3cnccc23)C1 (stereo unspecified)	inactive
CN1CCN(c2ccc3nc(-c4c(N)c5c(F)cccc5[nH]c4=O)[nH]c3c2)CC1	30.7%
COc1ccc(CC(=O)N2CCC(c3nc(-c4ccc(C(F)(F)F)cc4)no3)CC2)cc1	76.9% (active)
Cc1cccc(OCCCn2c(=O)oc3ccccc32)c1	-23.7%
O=C(Cc1cc(-c2cc3ccccc3o2)on1)NCCCN1CCOCC1	20.8%
CNc1nc(=S)[nH]c2ccccc12	72.5% (active)
CCc1c(C)c(C#N)c2[nH]c3ccccc3n2c1=S	40.8%
CCc1c(C)nc(-n2nc(C)cc2NC(=O)Cc2ccc(OC)cc2)[nH]c1=O	99.1% (active)
NC(=O)c1ccc(CN2CCCc3cc(F)cc(F)c32)cc1	17.5%
O=C1NC(=O)/C(=C/c2csc(-c3ccccc3)n2)S1	59.2% (active)
Cc1cc(O)c(CN2CCOCC2)c2c1C(=O)/C(=C/c1cc3cc(Br)ccc3o1)O2	45.4%
CC(C)CNC(=O)c1cn(Cc2ccc(F)cc2)nc1OCc1ccc(F)cc1	13.6%
O=c1[nH]c(=S)[nH]c(O)c1N=Nc1ccc2c(c1)OCCO2	38.2%

SMILES	inhibition
CCOC(=O)C1CCN(C2CCN(c3nncc(-c4ccccc4)n3)CC2)CC1	-15.5%
O=C(NC1CC1)N1CCN(Cc2ccc(-c3ccccc3F)s2)CC1	97.6% (active)
CC(NC(=O)C1Cc2ccccc2O1)c1ccc(Cl)s1 (stereo unspecified)	4.06%
CC(NC(=O)c1ccc([N+](=O)[O-])o1)C1CC2CCC1C2 (stereo unspecified)	101% (active)
c1ccc(N2CCN(c3ccccn3)CC2)cc1	61.2% (active)
Cc1nc(CSc2ccc(C(=O)NNC(=O)c3ccc4c(c3)OCCO4)cc2)cs1	95.3% (active)
CC(C)n1c(CCC(=O)O)ccc1-c1ccc(Br)cc1	50.3% (active)
COc1ccc(NC(C)c2nc(-c3ccco3)no2)cc1 (stereo unspecified)	94.9% (active)
CC1CCC2(CC1)Oc1ccccc1C1CC(c3ccccc3)=NN12 (stereo unspecified)	55.7% (active)
COc1cccc(-c2ccccc2NC(=O)C2CCN(CC(C)c3ccccc3)CC2)c1 (stereo unspecified)	74.2% (active)
CCc1ccc(S(=O)(=O)N2CCC(CO)(Cc3ccc(OC)cc3)CC2)s1	15.3%
COC(=O)C(C)Sc1nc2sc3c(c2c(=O)n1Cc1ccccc1)CCC3 (stereo unspecified)	83.9% (active)
CCOC(=O)C1(Cc2ccc(Cl)cc2)CCN(C(=O)Nc2ccc(Cl)cc2C)CC1	1.06%
COc1ccc(-c2cc(C(=O)O)sc2C)cc1	67.1% (active)
O=[N+]([O-])c1ccc(C=NNc2ccnc3cc(Cl)ccc23)o1	99.4% (active)
